According to PubChem BioAssay (NCI):
This is part of a sample that, as a whole, favours compounds with a hit. Of some 83,000 tested, about 20% had one in any assay.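 Method: cells in 96-well plates; compound added at one concentration; 48 h incubation; percent growth measured; values under 10 scored active.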 A number with no mark means an inactive call. Active and inactive are the calls of the source.

Tests used:
Experiment in all cases: NCI-60 one-dose screen, 48 h (100 = growth as untreated, 0 = no growth, -100 = all killed)
Settings in all cases: 10 µM
[1] = tested on: EKVX NSCLC
[2] = tested on: SN12C renal
[3] = tested on: UO-31 renal
[4] = tested on: TK-10 renal
[5] = tested on: ACHN renal
[6] = tested on: CAKI-1 renal
[7] = tested on: A498 renal
[8] = tested on: CCRF-CEM leukemia
[9] = tested on: MOLT-4 leukemia
[10] = tested on: SR leukemia

Compound	growth [1] [%]	growth [2] [%]	growth [3]	growth [4]	growth [5]	growth [6]	growth [7]	growth [8]	growth [9]	growth [10]
Clc1ccc(-c2cn(-c3ccccc3)c(-c3ccccc3)n2)c(Cl)c1	50.5	12.2	-66.9% (active)	-82.9% (active)	-100% (active)	-22.8% (active)	-28.3% (active)	34.8%	6.15% (active)	-51.6% (active)
COc1ccc(-c2nc3ccccn3c2-c2nnc(-c3cc(OC)c(OC)c(OC)c3)o2)cc1	71	69.7	77.7%	77.9%	49.4%	80.1%	48.2%	88.4%	92.1%	37.7%
Clc1cccc(-c2nc(-c3cccs3)no2)c1	85.4	97.1	74.1%	110%	96.3%	103%	93.1%	78.3%	86.3%	85.7%
Clc1ccccc1N=Cc1ccc2c(c1)OCO2	99.7	92	80%	107%	111%	93.6%	102%	88.8%	87.9%	89%
COc1ccc(/C(=C2\O[C@@H]([C@H]3COC(C)(C)O3)[C@H]3OC(C)(C)O[C@@H]23)c2cc(OC)c(OC)c(OC)c2)cc1O	90.2	57.7	49.1%	109%	44.7%	93%	63.3%	47.9%	59.9%	25.4%
COc1ccc(-c2ccc3cc(C(=O)Nc4ccc(O)c(C(=O)/C=C/c5cc(OC)c(OC)c(OC)c5)c4)ccc3c2)cc1	101	92.6	59.6%	100%	96.3%	86.6%	91.2%	53.8%	69.6%	60.3%
CCN(CC)CCOc1nc2ccccc2c2c1-c1ccc(OC)cc1C2=O	16	18.1	-53.3% (active)	-1.29% (active)	-6.81% (active)	-28.6% (active)	39.9%	4.01% (active)	-2.16% (active)	-8.96% (active)
COc1ccc(CN2CCC(N3CCCC3=O)c3cc(Cl)ccc32)cc1 (configuration not stated)	106	99.5	73.6%	108%	101%	114%	111%	–	83%	84.2%
Cc1cccc2c(NCCN(C)C)c3cccc(C(=O)NCCN(C)C)c3nc12	19.4	15.9	-67.6% (active)	-15.9% (active)	-44.6% (active)	6.76% (active)	33.8%	–	1.96% (active)	-14.7% (active)
O=C(O)CN1C(=O)c2cccc3cccc(c23)C1=O	82.6	95.4	97.1%	114%	101%	89%	85.9%	–	115%	112%
